This note sets out measurements from PubChem BioAssay (Tox21).

Values joined by “and” are separate entries in the source; they are usually repeats but may differ in a detail not shown here. Equal entries are not always repeated. Inconclusive results are not listed. A number with no mark means an inactive call. Active and inactive are the calls of the source. The call rests on the fitted dose curve; in most records, active means well fitted cell-killing curve with a large enough effect in the repeat runs; inconclusive means weak or mixed curves; inactive means no such curve, though single readings can be large or run the other way.
On the % scale 0 is the no-effect control and ±100 the full control effect; potency means the concentration at half of the fitted maximal effect.

The nature of this experiment: qHTS assay to identify small molecule agonists of the peroxisome proliferator-activated receptor delta (PPARd) signaling pathway - cell viability counter screen (AID 743211). Further: nearly all actives have a fitted effect of over 55% in size. The following applies: PPARd-bla HEK293H viability, CellTiter-Glo luminescence, 17 h; series mostly up to 62.6 µM; activity change, negative = cytotoxicity: at the top concentration. The text has this: U.S. Tox21 Program National Center for Advancing Translational Sciences [NCATS] NIH Chemical Genomics Center [NCGC] U.S. Environmental Protection Agency [EPA] National Institutes of Environmental Health Sciences [NIEHS] National Toxicology Program [NTP] U.S. Food and Drug Administration [FDA] Tox21 Assay Overview: The peroxisome proliferator-activated receptors (PPARs) are lipid-activated transcription factors of the nuclear receptor superfamily with three distinct subtypes namely PPAR alpha, PPAR delta (PPARd) and PPAR gamma. All these subtypes heterodimerizes with Retinoid X receptor (RXR) and have different physiological functions. […] To identify the compounds that activate PPAR-delta signaling, GeneBLAzer PPAR delta UAS-bla HEK293H cell line (Invitrogen, Carlsbad, CA, USA) containing a beta-lactamase reporter gene under the control of an Upstream Activator Sequence (UAS) was used to screen the Tox21 compound library. The cytotoxicity of the Tox21 compound library against the PPARd-bla cell line was tested in parallel by measuring the cell viability using CellTiter-Glo assay (Promega, Madison, WI) in the same wells.
Tox21 Assay Protocol Summary: PPARd-bla cells were dispensed at 3000 cells/6uL/well in 1536-well black wall/clear bottom plates using a Multidrop Combi (Thermo Fisher Scientific, Waltham, MA) dispenser. After the assay plates were incubated at 37 C and 5% CO2 for 5 h, 23 nL of compounds dissolved in DMSO, positive controls or DMSO only was transferred to the assay plate by a Pintool station (Kalypsys, San Diego, CA). The assay plates were incubated at 37C for 17 h. After 1 uL of LiveBLAzerTM B/G FRET substrate was added using a Bioraptr Flying Reagent Dispenser (FRD) workstation (Beckman Coulter, Indianapolis, IN, USA), the plates were incubated at room temperature for 2 h, and fluorescence intensity was measured by an Envision plate reader (PerkinElmer, Shelton, CT). For cell viability readout that measures cytotoxicity, 3 ul/well of CellTiter-Glo reagent was added into the assay plates using a Bioraptr FRD. After 30 min incubation at room temperature, the luminescence intensity in the plates was measured using a ViewLux plate reader (PerkinElmer).
(Quantitative high-throughput screening tests each substance at several concentrations.)
As for `CC(C)CCCCCOC(=O)c1ccccc1C(=O)OCCCCCC(C)C`, the “activity change, negative = cytotoxicity” value is 0.0552%.

Consider `CC(C)CCCCCCCOP(=O)(Oc1ccccc1)Oc1ccccc1`, for which the Potency is 27.7 µM (active).

On to `[Hg+2].[I-].[I-]`, for which the Potency is 2.19 µM (active).

For `ClC1=C(Cl)C2(Cl)C3C(Cl)C=CC3C1(Cl)C2(Cl)Cl` (stereo not given), the Potency was 38.9 µM (active).

As for `COP(=O)(OC)SCn1c(=O)oc2cc(Cl)cnc21`, the “activity change, negative = cytotoxicity” value is -8.56%.

As for `COc1cccc2c1C(=O)c1c(O)c3c(c(O)c1C2=O)C[C@@](O)(C(=O)CO)CC3OC1CC(N2CCOC(OC)C2)C(O)C(C)O1` (stereo not given in full), the “activity change, negative = cytotoxicity” value is -3.6%.

For `CCCCCCCCCCCCCCCC[N+](C)(C)C`, the Potency was 16.8 µM (active) and 38.9 µM (active) and 23.7 µM (active).

Take `c1ccc2c(c1)OCC(C1=NCCN1)O2` (stereo not given): the Potency was 23.7 µM (active).

Take `COC(=O)N(C(=O)N1CO[C@@]2(C(=O)OC)Cc3cc(Cl)ccc3C2=N1)c1ccc(OC(F)(F)F)cc1`: the “activity change, negative = cytotoxicity” value is -21.5%.

As for `CC(C)CC(C)(c1ccc(O)cc1)c1ccc(O)cc1`, the Potency is 55.1 µM (active) and 34.7 µM (active).

For the molecule `O=[N+]([O-])c1ccc2ccc3cccc4ccc1c2c34`, the “activity change, negative = cytotoxicity” value is -8.44%.

For the molecule `CC(C)CC(C)Nc1ccc(Nc2ccccc2)cc1` (stereo not given), the Potency is 38.3 µM (active).

In the case of `Cc1cc(C(C)(C)c2cc(C)c(O)c(C)c2)cc(C)c1O`, the Potency is 47.4 µM (active).

As to `O=c1c(C2CC(c3ccc(-c4ccc(Br)cc4)cc3)Cc3ccccc32)c(O)sc2ccccc12` (stereo not given), the Potency is 29.8 µM (active).

For `CCCN(CCC)CCc1c[nH]c2ccccc12`, the “activity change, negative = cytotoxicity” value was -17.1% [at 81.1 µM].

Regarding `Fc1cccc(Cl)c1CCl`, the “activity change, negative = cytotoxicity” value was -0.212%.

As to `N#CNC#N`, the “activity change, negative = cytotoxicity” value is -2.23% [at 81.1 µM].

For the molecule `CC(=O)Nc1ccc2c(c1)Cc1ccccc1-2`, the “activity change, negative = cytotoxicity” value is 0.271% [at 81.1 µM].

For the molecule `C=CC(=O)OCC(COC(=O)C=C)(COC(=O)C=C)COC(=O)C=C`, the Potency was 6.92 µM (active).

Regarding `COc1cc(N)c(Cl)cc1C(=O)NC1CN2CCC1CC2` (stereo not given), the “activity change, negative = cytotoxicity” value is 0.719%.

Take `CCc1nn(C)c(C(=O)NCc2ccc(C(C)(C)C)cc2)c1Cl`: the Potency was 38.9 µM (active).

As for `Oc1ccc2ccc3cccc4ccc1c2c34`, the “activity change, negative = cytotoxicity” value was -9.45%.

Consider `C=CC(=O)OCCCCOC(=O)C=C`, for which the Potency is 49 µM (active).

With `BrC(Br)C(Br)(Br)Br`, the Potency was 49.3 µM (active).

On to `c1ccc(Nc2ccc3ccccc3c2)cc1`, for which the Potency entry was “inactive”.

`N#CCCSCCC#N`: the “activity change, negative = cytotoxicity” value is 4.93%.

As for `Oc1cc(Cl)c(Cl)c(Cl)c1`, the Potency is 46.5 µM (active).

Regarding `O=[N+]([O-])c1cc(C(F)(F)F)c(Cl)c([N+](=O)[O-])c1Cl`, the Potency is 11 µM (active).

As for `BrC(Br)Br`, the “activity change, negative = cytotoxicity” value was 2.07%.

Turning to `CC(c1ccc(O)cc1)c1ccc(O)cc1`, the “activity change, negative = cytotoxicity” value was 1.96%.

Consider `Clc1ccc(COC(Cn2ccnc2)c2ccc(Cl)cc2Cl)cc1` (stereo not given), for which the Potency was 16.2 µM (active) and 17.3 µM (active) and 21.1 µM (active).

Turning to `c1ccc2cc3c(cc2c1)-c1cccc2cccc-3c12`, the “activity change, negative = cytotoxicity” value is 8.3%.

As for `CN(C)c1ccc(N=Nc2ccccc2)cc1`, the “activity change, negative = cytotoxicity” value is 2.9%.

Take `O=C1c2ccccc2C(=O)C1C(=O)C(c1ccccc1)c1ccc(Cl)cc1` (stereo not given): the Potency is 24.5 µM (active).

With `CC1(c2ccc(Oc3ccccc3)cc2)OC(=O)N(Nc2ccccc2)C1=O` (stereo not given), the Potency is 49.3 µM (active).

With `CCN`, the “activity change, negative = cytotoxicity” value was 2.31% [at 81.1 µM].

As for `ClC1=C(Cl)C2(Cl)C3C(Cl)C(Cl)CC3C1(Cl)C2(Cl)Cl` (stereo not given), the Potency was 21.8 µM (active) and 24.5 µM (active).

`CC[C@H]1C[C@@H]2C[C@H]3c4[nH]c5ccc(OC)cc5c4CCN(C2)[C@@H]13`: the Potency was 60.1 µM (active).

Regarding `CN(C)C(=S)S`, the Potency is 546 nM (active) and 5.49 µM (active).

Take `Cc1ccc(OP(=O)(Oc2ccccc2)Oc2ccccc2)cc1`: the “activity change, negative = cytotoxicity” value was -28.3% [at 81.1 µM].
